Data reported in PubChem BioAssay (NCATS).
Records with an inconclusive call do not appear. Activity calls are given as the source filed them. Calls come from the whole dose curve; as a rule, active = well fitted activation curve with a large enough effect; inconclusive = small, poorly fitted or top-dose-only effect, or effect the other way; inactive = flat fitted curve, though single readings scatter.

Experiment: Cellular Toxicity (caspase-3) NIH 3T3 (AID 666);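 note: caspase signal read after 16 h compound exposure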;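 for caspase-3 activation: 0% = DMSO basal and 100% = 100 µM tamoxifen stimulation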
Details: NIH 3T3 caspase-3 activation, apoptosis/toxicity; series mostly up to 92.2 µM; caspase-3 activation: at the top concentration
Excerpt: NIH Chemical Genomics Center [NCGC]
NIH Molecular Libraries Screening Centers Network [MLSCN]
National Institutes of Environmental Health Sciences [NIEHS]
National Toxicology Program [NTP]
We have developed a 1536-well cell-based assay for quantitative high throughput screening (qHTS) against a number of cell lines to determine in vitro caspase 3/7 of small molecules. This particular assay uses the NIH 3T3 cell line which is derived from mouse fibroblasts.
NCGC Assay Protocol Summary:
The Caspase-Glo 3/7 assay (Promega) is a homogeneous method to measure caspase-3 and caspase-7 activities in cultured cells. The quantitation of caspase 3/7 activity is based on the cleavage of a peptide-aminoluciferin substrate. After caspase cleaves the substrate the free aminoluciferin is liberated and serves as the substrate of luciferase, which generates the light. The luminescent signal is proportional to amount of caspase 3/7 activity present.
Using the Caspase-Glo 3/7 assay, the amount of caspase 3/7 activity was measured in the NIH 3T3 cell line with complete culture medium following compound treatment for 16 hours. The assay was performed in opaque white 1536-well plates. In the screen, tamoxifen and doxorubicin were used as positive controls. Library compounds were measured for their ability to cause the activation of caspase 3/7 in the cell line, as reflected by an increase in luminescence signal, in a concentration-dependent manner. Data were normalized to the controls for basal activity (DMSO only) and 100% stimulation (100 uM tamoxifen). AC50 values were determined from concentration-response data modeled with the standard Hill equation.
qHTS protocol for caspase 3/7 assay in NIH 3T3 cells
[Step] [Parameter] [Value] [Description]
1. Reagent; 5 uL; 1000 NIH 3T3 cells/well
2. Time; 5 hr; 37 °C incubation
4. Controls; 23 nL; Tamoxifen 0.23 uM to 100 uM & Doxorubicin 7.0 pM to 100 uM
5. Time; 16 hr; 37 °C incubation
6. Reagent; 5 uL; Caspase-Glo 3/7 reagent
7. Time; 20 min; Room Temperature
8. Detection; Luminescence; Viewlux plate reader
Keywords: caspase 3/7, apoptosis, NIH 3T3 cell line, luminescence, NTPHTS, NTPHTS_NCGC, NIEHS, EPA, DSSTox, MLSMR, MLSCN, NIH Roadmap, qHTS, NCGC
Potency is the fitted concentration of half-maximal effect.

SMILES | Potency | caspase-3 activation
O=[N+]([O-])/C=C/c1ccccc1 | 25.1 µM (active) | 
O=C(O)CCl |  | -5.69% (inactive)
S=C1NCCN1 |  | -2.38% (inactive)
CCCN(CCC)c1c([N+](=O)[O-])cc(C(F)(F)F)cc1[N+](=O)[O-] |  | 3.03% (inactive)
Clc1ccc(C(c2ccccc2Cl)C(Cl)(Cl)Cl)cc1 (stereo not given) |  | -3.61% (inactive)
Nc1ccc(Oc2ccc(N)cc2)cc1 |  | -2.73% (inactive)
O=[N+]([O-])c1ccc2c3c(cccc13)CC2 |  | -2.44% (inactive)
O=[N+]([O-])c1cccc(O)c1 |  | -4.22% (inactive)
c1ccc(NNc2ccccc2)cc1 |  | -5.01% (inactive)
CC(C)(OOC(C)(C)c1ccccc1)c1ccccc1 |  | 0.457% (inactive)
Cl/C=C/CCl |  | 1.22% (inactive)
CCCCOC(C)=O |  | 5.15% (inactive)
O=[N+]([O-])c1cccc2c([N+](=O)[O-])cccc12 |  | -3.9% (inactive)
Nc1cc(Cl)ccc1O |  | -1.45% (inactive)
O=[N+]([O-])c1ccc(O)c([N+](=O)[O-])c1 |  | -22.3% (inactive)
CCCCCOC(=O)c1ccccc1C(=O)OCCCCC |  | -2.38% (inactive)
CC(C)Br |  | 4.51% (inactive)
Nc1cc(Cl)cc(Cl)c1 |  | 1.8% (inactive)
Oc1cc(Cl)c(Cl)c(Cl)c1 |  | 2.67% (inactive)
c1ccc(P(c2ccccc2)c2ccccc2)cc1 |  | -2.09% (inactive)

SMILES | Potency | caspase-3 activation
CC1CC(=O)O1 (stereo not given) |  | 0.245% (inactive)
C=CCCl |  | -1.26% (inactive)
ClCC(Cl)Cl |  | -1.53% (inactive)
O=[N+]([O-])CCO |  | 3.63% (inactive)
ClC(Cl)C(Cl)Cl |  | -2.59% (inactive)
O=C(O)C(Cl)(Cl)Br |  | -4.88% (inactive)
O=S(=O)(O)F |  | -3.87% (inactive)
CCOC(=O)CBr |  | 4.28% (inactive)
ClCc1ccccc1 |  | -1.83% (inactive)
CC(C)(C)c1ccccc1O |  | -2.43% (inactive)
CC(Cl)CCl (stereo not given) |  | -0.369% (inactive)
N#CC(Br)Br |  | -0.617% (inactive)
Oc1c(Cl)cccc1Cl |  | -0.0821% (inactive)
ClC(Cl)Br |  | -2.14% (inactive)
Cc1cc(-c2ccc(N)c(C)c2)ccc1N |  | -12.2% (inactive)
C1CC2OC2CC1C1CO1 (stereo not given) |  | -3.07% (inactive)
Nc1ccc(-c2ccc(N)c(Cl)c2)cc1Cl |  | 9.09% (inactive)
C=CCBr |  | 0.418% (inactive)
O=S(=O)(Cl)c1ccccc1 |  | 0.272% (inactive)
C[N+](=O)[O-] |  | 0.226% (inactive)
